According to PubChem BioAssay:
A number with no mark means an inactive call. Calls of active or inactive are those of the source.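 The calls were made as follows, unless noted: active = mean inhibition over 43.08%, the solvent-only control mean plus 3 SD; inactive = the rest.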

Columns and labels:
[1] = target: Nuclear receptor coactivator 3 (Homo sapiens) (UniProt Q9Y6Q9); experiment: NCOA3 GAL4-fusion reporter inhibition – cell-based, luminescence, quadruplicate, confirmation (AID 588792); details: HEK293 GAL4-SRC3 luciferase reporter, at 3.6 µM, active compounds read high;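 also: 0% = DMSO treated cells and 100% = gossypol at 36 µM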
[2] = system: transactivating tegument protein VP16 (Human herpesvirus 1), Gal4-VP16 luciferase reporter; experiment: repression of VP16-driven luciferase reporter – cell-based, luminescence, high throughput, counter-screen for SRC3 inhibitor project (AID 588794; in the data active = inhibition above about 30%); details: mammalian cells, at 3.6 µM, active compounds read high
[3] = target: Nuclear receptor coactivator 1 (Homo sapiens) (UniProt Q15788); experiment: NCOA1 GAL4-fusion reporter inhibition – cell-based, luminescence, quadruplicate, confirmation (AID 588820;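 active = mean inhibition above 46.68%, the untreated control wells mean plus 3 SD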;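 also: 0% = DMSO wells and 100% = gossypol 36 µM treated wells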); details: HEK293 GAL4-SRC1 luciferase reporter, at 3.6 µM, active compounds read high
[4] = repression of VP16-driven luciferase reporter – cell-based, luminescence, high throughput, counter-screen for SRC1 inhibitor project (AID 588824; in the data active = inhibition above about 25%); details: cell-based VP16 transactivation luciferase luminescence; at 3.6 µM; active compounds read high

Nuclear receptor coactivator 1 (Homo sapiens), sequence (Q15788 whole entry, looked up, the tested form may be a part): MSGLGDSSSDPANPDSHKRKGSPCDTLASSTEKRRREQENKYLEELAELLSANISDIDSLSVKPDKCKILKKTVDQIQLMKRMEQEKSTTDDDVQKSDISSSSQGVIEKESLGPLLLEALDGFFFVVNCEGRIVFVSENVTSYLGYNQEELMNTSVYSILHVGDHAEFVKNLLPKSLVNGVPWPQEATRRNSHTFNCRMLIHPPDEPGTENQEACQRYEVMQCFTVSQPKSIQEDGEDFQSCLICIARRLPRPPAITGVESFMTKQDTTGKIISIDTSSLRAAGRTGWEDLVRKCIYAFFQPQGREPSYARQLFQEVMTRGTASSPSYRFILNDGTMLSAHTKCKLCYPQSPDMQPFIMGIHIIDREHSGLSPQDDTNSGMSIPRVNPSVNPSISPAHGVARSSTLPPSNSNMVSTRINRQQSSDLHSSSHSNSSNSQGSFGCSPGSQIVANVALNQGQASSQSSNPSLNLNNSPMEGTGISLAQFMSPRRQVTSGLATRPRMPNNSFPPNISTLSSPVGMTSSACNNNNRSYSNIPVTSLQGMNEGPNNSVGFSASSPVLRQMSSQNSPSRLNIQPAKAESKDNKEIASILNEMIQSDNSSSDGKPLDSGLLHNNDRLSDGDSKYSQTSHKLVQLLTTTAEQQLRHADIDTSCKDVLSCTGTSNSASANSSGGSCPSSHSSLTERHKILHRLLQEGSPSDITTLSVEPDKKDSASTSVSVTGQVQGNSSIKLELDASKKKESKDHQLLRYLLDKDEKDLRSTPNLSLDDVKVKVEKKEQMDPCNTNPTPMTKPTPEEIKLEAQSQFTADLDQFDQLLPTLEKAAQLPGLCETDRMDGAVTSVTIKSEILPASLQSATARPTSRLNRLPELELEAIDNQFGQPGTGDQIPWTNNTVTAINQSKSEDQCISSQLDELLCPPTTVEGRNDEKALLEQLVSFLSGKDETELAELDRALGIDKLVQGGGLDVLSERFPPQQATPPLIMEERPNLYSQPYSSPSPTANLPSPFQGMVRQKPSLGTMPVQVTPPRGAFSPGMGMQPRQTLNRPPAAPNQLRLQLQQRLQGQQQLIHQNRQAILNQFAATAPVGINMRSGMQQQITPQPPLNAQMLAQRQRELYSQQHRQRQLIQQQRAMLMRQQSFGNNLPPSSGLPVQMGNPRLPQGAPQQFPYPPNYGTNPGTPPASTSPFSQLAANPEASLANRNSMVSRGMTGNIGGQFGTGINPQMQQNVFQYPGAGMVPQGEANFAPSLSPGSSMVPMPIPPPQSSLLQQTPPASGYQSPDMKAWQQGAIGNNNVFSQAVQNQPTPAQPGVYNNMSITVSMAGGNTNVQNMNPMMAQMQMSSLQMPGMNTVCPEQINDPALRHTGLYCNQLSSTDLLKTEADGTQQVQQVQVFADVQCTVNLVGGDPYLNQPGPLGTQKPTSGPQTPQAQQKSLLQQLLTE
Nuclear receptor coactivator 3 (Homo sapiens), sequence (Q9Y6Q9 whole entry, looked up, the tested form may be a part): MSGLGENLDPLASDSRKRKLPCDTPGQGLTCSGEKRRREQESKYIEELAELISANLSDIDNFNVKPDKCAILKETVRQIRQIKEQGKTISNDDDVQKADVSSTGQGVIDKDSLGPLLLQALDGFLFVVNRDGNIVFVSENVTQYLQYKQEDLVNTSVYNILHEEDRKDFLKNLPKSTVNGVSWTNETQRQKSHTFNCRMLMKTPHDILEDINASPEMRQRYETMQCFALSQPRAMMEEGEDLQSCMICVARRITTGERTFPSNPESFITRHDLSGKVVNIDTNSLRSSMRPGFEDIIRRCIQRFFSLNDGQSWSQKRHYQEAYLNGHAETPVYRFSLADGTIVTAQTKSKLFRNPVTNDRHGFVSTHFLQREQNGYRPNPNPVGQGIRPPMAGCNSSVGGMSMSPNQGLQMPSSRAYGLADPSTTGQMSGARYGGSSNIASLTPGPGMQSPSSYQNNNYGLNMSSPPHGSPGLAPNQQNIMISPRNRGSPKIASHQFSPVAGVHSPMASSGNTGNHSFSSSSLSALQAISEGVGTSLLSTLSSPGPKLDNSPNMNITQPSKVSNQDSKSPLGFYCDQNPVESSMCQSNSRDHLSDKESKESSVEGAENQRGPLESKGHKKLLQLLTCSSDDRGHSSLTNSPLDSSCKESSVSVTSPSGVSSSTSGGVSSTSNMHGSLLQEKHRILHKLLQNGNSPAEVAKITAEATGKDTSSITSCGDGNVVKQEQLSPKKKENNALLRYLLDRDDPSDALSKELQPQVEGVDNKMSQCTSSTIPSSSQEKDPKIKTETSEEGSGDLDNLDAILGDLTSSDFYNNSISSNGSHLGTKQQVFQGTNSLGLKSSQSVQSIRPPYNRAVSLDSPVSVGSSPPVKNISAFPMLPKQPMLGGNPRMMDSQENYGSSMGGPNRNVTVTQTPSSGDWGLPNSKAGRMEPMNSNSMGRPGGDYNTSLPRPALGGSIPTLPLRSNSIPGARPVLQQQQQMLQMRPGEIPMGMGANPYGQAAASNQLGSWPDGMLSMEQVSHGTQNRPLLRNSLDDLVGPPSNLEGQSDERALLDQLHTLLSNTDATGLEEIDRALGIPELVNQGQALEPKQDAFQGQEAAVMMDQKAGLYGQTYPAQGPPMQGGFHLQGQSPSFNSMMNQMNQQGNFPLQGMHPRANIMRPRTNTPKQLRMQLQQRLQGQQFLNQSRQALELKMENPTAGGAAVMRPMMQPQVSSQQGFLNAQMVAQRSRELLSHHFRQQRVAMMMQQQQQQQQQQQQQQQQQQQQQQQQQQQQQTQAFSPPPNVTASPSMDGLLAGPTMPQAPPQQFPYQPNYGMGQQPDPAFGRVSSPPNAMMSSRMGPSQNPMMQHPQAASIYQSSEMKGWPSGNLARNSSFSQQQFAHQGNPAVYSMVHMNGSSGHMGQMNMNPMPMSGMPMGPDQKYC

| SMILES | inhibition [1] | inhibition [2] | inhibition [3] | inhibition [4] |
| --- | --- | --- | --- | --- |
| O=C(NCc1ccco1)c1ccc2c(c1)N(Cc1ccccc1)CCS2 | 4.13% | 6.64% | 3.44% | 1.86% |
| O=C(Nc1nc(-c2ccc(S(=O)(=O)N3CCOCC3)cc2)cs1)c1ccccc1 | 0.95% | 19% | -17.1% | 12.6% |
| O=C(Nc1nc(-c2ccc(F)c(F)c2)cs1)c1ccc(OCC2CCCO2)cc1 (stereo unspecified) | 7.06% | 36% (active) | 5.41% | 39.4% (active) |
| COc1ccc2cc3c(N)nn(C(=O)c4ccc(Cl)c([N+](=O)[O-])c4)c3nc2c1 | 70.2% (active) | 39.4% (active) | 56.7% (active) | 36.5% (active) |
| COC1C(CO)OC(n2c3c(Cl)cccc3c3c4c(c5c6cccc(Cl)c6[nH]c5c32)C(=O)NC4=O)C(O)C1O (stereo unspecified) | 68.3% (active) | 49.2% (active) | 23.4% | 42.6% (active) |
| CCN1CCN(c2ccc(Nc3ccnc4ccccc34)cc2)CC1 | 43.5% (active) | 32.1% (active) | 40.1% | 42.5% (active) |
| Cc1ccc(S(=O)(=O)NC(CC(C)C)C(=O)NCC(c2ccco2)N2CCCCC2)cc1 (stereo unspecified) | 27% | 2.93% | 32.8% | -1.82% |
| COc1ccc(Cc2nnc(SCc3ccc([N+](=O)[O-])cc3)o2)cc1 | 26.2% | 15.8% | 19.3% | 17.4% |
| COC(=O)c1ccc2nc(NC(=O)C(C)(C)C)sc2c1 | -14.6% | -16.8% | -142% | -60.1% |
| NC(=O)N=Nc1c2[nH]c3ccccc3nc-2c2ccccc12 | -8.03% | 45% (active) | -11.8% | 48.8% (active) |
| CCOc1cc(C(N)=O)cc(Br)c1OCC | 37.3% | 22.4% | 43.4% | 21.6% |
| NC(=O)c1sc2nc3c(c(-c4ccco4)c2c1N)CCC3 | 53.9% (active) | 8.75% | 52.9% (active) | 33.1% (active) |
| Cc1ccccc1-c1cc(C(=O)Nc2sc(C(=O)OC(C)C)c(C)c2C#N)c2ccccc2n1 | 31.8% | 50.9% (active) | 37.2% | 40.9% (active) |
| O=C(Nc1cccc(S(=O)(=O)Nc2ccccc2Cl)c1)c1ccc(Cl)nc1 | -1.42% | 27.7% | 5.83% | 32.2% (active) |
| CCOC(=O)N=Nc1c2ccccc2c2nc3no[nH]c3nc12 | 95.7% (active) | 93.1% (active) | 88.3% (active) | 92.4% (active) |
| COc1cc(OC)c2nc(C)c3c(c2c1)N(c1ccc(O)cc1)CC3 | 5.19% | 37.7% (active) | 12.8% | 30.1% (active) |
| O=C(NCc1ccc(Cl)cc1)c1csc(-c2cccnc2)n1 | 13.6% | 16.3% | 10.2% | 7.38% |
| Cc1ccc(-n2c(O)c(C=Nc3cc(C)on3)c3ccccc3c2=O)c(C)c1 | 52.8% (active) | 39.9% (active) | 44.8% | 35.7% (active) |
| O=C(CCl)N1N=C(c2ccco2)CC1c1cccs1 (stereo unspecified) | 55.1% (active) | 31.6% (active) | 15.3% | 21.7% |
| Cc1sc2ncnc(Sc3nnnn3-c3ccccc3)c2c1C | 0.37% | -6.56% |  |  |
| COc1ccc(S(=O)(=O)Nc2cc([N+](=O)[O-])ccc2OC)cc1 | -7.49% | 2.4% |  |  |
| COc1cccc(-c2ccc3ncnc(NCc4cccnc4)c3c2)c1 | 45.5% (active) | 31.6% (active) | 24.8% | 36.2% (active) |
| CCOC(=O)C(=Cc1ccccc1OC)C(=O)OCC | 27.3% | 25.4% | 9.25% | 22.2% |

| SMILES | inhibition [1] | inhibition [2] | inhibition [3] | inhibition [4] |
| --- | --- | --- | --- | --- |
| Cc1ccc2nc(NNC(=O)c3ccc(S(=O)(=O)N4CCc5ccccc5C4)cc3)sc2c1 | 41.8% | 46.4% (active) | 45% | 50% (active) |
| O=c1cccc2c1c1cc[nH]c3ccc(=O)n2c31 | 43% | 32.9% (active) | 54.3% (active) | 40% (active) |
| O=[N+]([O-])c1cccc(C=NNc2ccc3ccccc3n2)c1O | -4.77% | -23.2% | -90.4% | -49.2% |
| COc1ccc(-c2cn[nH]c2-c2ccc(OC)cc2)cc1 | 59.5% (active) | 34.7% (active) | 38.7% | 33.8% (active) |
| COc1cccc(/C=N/NC(=O)c2cc3c(OC)cccc3[nH]2)c1O | 28.5% | 29% | 37.1% | 26% (active) |
| CC(C)(C)c1cc[n+](C2=C([O-])c3ccccc3C(=O)/C2=N\S(=O)(=O)c2cccs2)cc1 | 9.53% | 9.97% | -0.27% | 7.69% |
| CC(C)(C)c1nnc(N/N=C/c2ccccc2O)n(N)c1=O | 80.1% (active) | 76.7% (active) | 74.4% (active) | 76.2% (active) |
| CC(C)(C)c1cc(C(=O)N/N=C/c2ccc(O)cc2)n(-c2ccccc2)n1 | 34.9% | 14% | 20.3% | 13.7% |
| Cc1ccc(S(=O)(=O)N2[C@@H](c3ccc(C(C)(C)C)cc3)C(C(=O)O)=CC[C@H]2c2ccc(Cl)cc2)cc1 | 16.6% | 23.9% | 28.7% | 19.6% |
| Cc1nc2c(-c3ccc(Cl)cc3)c(C)[nH]n2c(=O)c1Cc1ccccc1 | 24.1% | 29.3% | 24.5% | 22.1% |
| COC1C(OC(=O)/C=C/C=C/C=C/C=C/C(=O)O)CCC2(CO2)C1C1(C)OC1CC=C(C)C (stereo unspecified) (tested in a mixture with another compound) | 17.6% | 20.7% | 9.4% | 20.7% |
| CCOC(=O)c1cc2sccc2n1CC(=O)N1CCc2ccccc21 | 43.4% (active) | 29.2% | 31.8% | 31.3% (active) |
| CCN(CC)c1ccc(/C=N/NC(=O)CNC(=O)C2COc3ccccc3O2)c(O)c1 (stereo unspecified) | 24.4% | 17.7% | 8.85% | 18.9% |
| CC(=O)c1c(C)oc2ccc(N(C(C)=O)S(=O)(=O)c3cccc4cccnc34)cc12 | 15.2% | 21.9% | 6.31% | 18.4% |
| O=C(Nc1scc(-c2ccc(Br)cc2)c1C(=O)O)c1ccccc1F | 10.7% | 15.8% | -17.2% | 10.7% |
| CC(C)(C)C(=O)NC(=S)NNC(=O)c1sc2ccccc2c1Cl | 10.1% | 3.67% | -1.3% | -6.4% |
| Cc1ccc(S(=O)(=O)N2CCN(S(C)(=O)=O)CC2)cc1 | 24.1% | 19.9% | -0.28% | 6.89% |
| COc1ccc(O)c(/C=N/NC(=O)c2c(C)nnn2-c2nonc2N)c1 | 25.4% | 19.7% | 14.4% | 12% |
| NC(=O)c1cc(Sc2ccccc2)nc2ccccc12 | 38% | 16.6% | 34.4% | 16% |
| O=C(Nc1ccc(S(=O)(=O)N2CCCCC2)cc1)c1ccc(CN2CCOCC2)cc1 | 15.9% | 46% (active) | -6% | 47.1% (active) |
| CCCCC(=O)NC(c1ccc(N(C)C)cc1)c1ccc2cccnc2c1O (stereo unspecified) | 58.5% (active) | 43.9% (active) | 48% (active) | 55.9% (active) |
| C[n+]1c2n(c3ccccc31)N=C(c1ccccc1)CS2 | 4.94% | 37.2% (active) | -2.14% | 35.1% (active) |
